Data: ChEMBL document CHEMBL4513216, “Probing the Open Global Health Chemical Diversity Library for Multistage-Active Starting Points for Next-Generation Antimalarials” (ACS Infect Dis, 2020)
Out of some 65,000 compounds screened, about 2,100 (3.2%) showed an effect of 50% or more. The median lay at about -52%. This excerpt belongs to a sample that is enriched for strong results.

tested on: Plasmodium falciparum; assay: Screen against P. falciparum Asexual Blood Stage (ABS), at 5uM; assay type: functional, Dd2; settings: tested at 5 uM

Structure (SMILES)	INHIBITION
CCN(C1CCN(Cc2ncc(C(C)(C)C)o2)CC1)S(C)(=O)=O	-26.2%
O=C(NCCNc1cncc(Br)c1)c1ccc(O)cc1	52.2%
O=C(NCCc1ccccc1F)NCC(O)c1cccc(F)c1 (configuration not stated)	-156%
O=C(NC1=NCCCN1c1ccc(Cl)cc1)c1cccc(Cl)c1	-55.5%
CC(NCC1(N(C)C)CCOCC1)c1ccc(S(C)(=O)=O)cc1 (configuration not stated)	-56.25%
c1cnnc(N2CCCC2CNCc2cscn2)c1 (configuration not stated)	35.8%
O=C1CNc2ncnc(N3CCN(Cc4cccc(F)c4)CC3)c2N1	-56.6%
CCC(CC)C(=O)NCCC(=O)N1CCN(c2ccccn2)CC1	-123%
CCc1nc(CCNC(=O)Nc2ccc(C(=O)NC)cc2)cs1	-114%
c1csc(C(CNCc2cccc3c2OCO3)N2CCOCC2)c1 (configuration not stated)	40.2%
O=C1NCCN1C1CCN(Cc2coc(-c3ccc(F)cc3)n2)CC1	-71.8%
CCOc1ccc(C2CCCN2C(=O)NCCn2ccnc2)cc1 (configuration not stated)	36.1%
Cc1nc(C)c(C(=O)N2Cc3ccccc3OCC2CN(C)C)o1 (configuration not stated)	-21.9%
CNC(=O)[C@H]1CO[C@H]2CCN(Cc3ccc4ccccc4n3)C[C@H]2C1	-51.5%
CCN1CCC2(C=C(C(=O)N(C)C)c3ccccc32)CC1	-0.272%
Cn1cnc2c1C(COCC1CC1)CN(Cc1ccc3c(c1)OCO3)C2 (configuration not stated)	41.1%
Cc1cc(C2CCCN2C(=O)CN2C(=O)OC(C)(C)C2=O)on1 (configuration not stated)	-28.9%
CN(C)C(=O)CN1CCCCC1c1nc(N)ncc1-c1ccccc1 (configuration not stated)	-40.8%
CCNc1cc2c(nn1)CCN(C(=O)c1ccnc(-n3ccnc3)c1)C2	43.9%
CN1CCCC1c1cc2cccnc2n1Cc1ccc(F)cc1 (configuration not stated)	69.9%
Cc1cc(N2CCC(c3ncc[nH]3)CC2)nc(N)n1	-25.6%
CCOc1cc(C=Cc2ncc(C(=O)NC)s2)ccc1OC	25.6%
CC(NC(=O)Nc1ccc(-c2csnn2)cc1)C(=O)NC(C)(C)C (configuration not stated)	-94.8%

Structure (SMILES)	INHIBITION
O=C(NCCN1CCCCC1)c1cccc(Cl)c1Cl	50.5%
O=C(c1cocn1)N1CC[C@H]2OCC[C@@]2(COc2ncccc2F)C1	-34.6%
CC(C)n1c(=O)c2ccccc2n(CCCN(C)C)c1=O	59.5%
c1cc(CNCCc2cn3ccccc3n2)c2c(c1)OCCCO2	-57.2%
O=C1CC[C@H]2[C@H](CCN2c2ncccn2)N1c1ccccc1	-72.8%
Cc1ccc(CN2CC[C@@H]3OCCN(Cc4ccncc4)[C@H]3CC2)s1	34.9%
O=C(NC[C@H]1OC[C@@H](N(CC2CC2)CC2CC2)[C@@H]1O)Nc1ccccc1	64.8%
COc1ccc(OC)c(CN2CCC(c3cc(O)nc(C)n3)C2)c1 (configuration not stated)	-1.68%
CN1CCCN(c2ccc(F)cc2CNC(=O)c2ccsc2)CC1	59.9%
Cc1nc(CNC(=O)c2ccc3c(c2)nc(N2CCOCC2)n3C)cs1	-33.8%
COc1ccc(F)c(CN2CCCC3(CCN(C(=O)CSC)C3)C2)c1 (configuration not stated)	-63.5%
O=C(NCC(=O)N1CCCc2ccccc21)c1c(O)cc(F)cc1F	-115%
Cc1n[nH]c(C)c1C1COCCN1C(=O)c1cccc(F)c1F (configuration not stated)	49.6%
O=C1N(Cc2ccc(F)cc2)CCCC12CCN(C1CCSCC1)C2 (configuration not stated)	9.56%
CCc1nc(C2CCCN(C(=O)c3ccccc3F)C2)no1 (configuration not stated)	-49.5%
Cc1cc(N2CCN(C(=O)c3cc(Cl)c[nH]3)CC2)nc(N)n1	69.8%
Cc1nc(C)n(CC2CCCCN2Cc2ncc(C(C)(C)C)o2)n1 (configuration not stated)	-43.5%
COCCN1CCC2(CC1)CC(NCc1cncn1C)c1ccccc12 (configuration not stated)	-18.1%
C[C@@H]1CN(CCOc2ccc(Cl)cc2)CC[C@@]1(O)C1CCOCC1	-28.8%
CN1CCO[C@@H]2CN(S(=O)(=O)c3ccc(F)cc3)CC[C@@H]2C1	62.7%
Cn1ccnc1SCCNC1CCN(c2ncccn2)CC1	-11.4%
Fc1ccc(CN2CCC3(CC2)CCN(c2ncccn2)CC3)cc1	55%
COCCN1C[C@H]2[C@@H](C1)N(Cc1ccc(C)o1)CC[C@H]2OC	-41.6%

Structure (SMILES)	INHIBITION
COCCOCC(=O)NC1CCN(c2ccccn2)CC1	-16.8%
CCN1C(=O)CCCC12CCCN(C(=O)c1ccncc1F)C2 (configuration not stated)	-46.7%
CN(C)CCNC(=O)CCC1CCN(C(=O)c2ccc(Cl)cc2O)CC1	-57.2%
Cc1ccc(CN2CC[C@H]3[C@H](CC(Cn4cccn4)N3C)C2)s1 (some centres not stated)	62.7%
Clc1ccc(C2(NCc3noc(C4CC4)n3)CCC2)cc1	16.7%
CCOC(=O)c1ccccc1NC(=O)CN(C)Cc1ccccc1Cl	8.05%
CCCN1CCC(NC(=O)c2csc(C)c2C)CC1	-48.6%
CNc1cc(N2CCCC2CNCc2ccco2)ncn1 (configuration not stated)	-103%
CCc1nc(C2CCCN2Cc2cc(C)nc3ccccc23)no1 (configuration not stated)	-64.8%
CC(NCCN1CCC(N(C)C)CC1)c1ccc(F)cc1N(C)C (configuration not stated)	58.1%
CC(=O)N(Cc1ncc(C(C)C)o1)C1CCN(CCC#N)C1 (configuration not stated)	57%
Oc1cccc(-c2cc(C3CCN(Cc4cncnc4)C3)ccn2)c1 (configuration not stated)	-15.3%
CCSc1cncc(N2CCC(NC(=O)C3CCCCC3)CC2)n1	-11.6%
CCNC(=O)NC(=O)CN1CCC(c2cccc(F)c2)C1 (configuration not stated)	-4.74%
COc1cc2c(c(OC)c1OC)CCN(CCn1cncn1)CC2	-167%
Cc1nc(CN2CCCC23CCN(c2nc4ccccc4s2)CC3)co1	9.68%
Cc1cnc(CN2CCOC(Cn3nc(C)cc3C)C2)cn1 (configuration not stated)	-20.8%
Cc1cc(-c2nn(C)c(Cl)c2CN2CCOCC(O)C2)no1 (configuration not stated)	-22.3%
Cn1cc(CN2CCOC(c3cccc(-c4cncnc4)n3)C2)cn1 (configuration not stated)	-54.2%
O=c1n(CCNc2cccc3ccccc23)nc2ccccn12	-149%
FC(F)c1nnc2ccc(N3CCC4(CCCCC4)C3)nn12	61.4%
